Measured values: PubChem BioAssay (NCI)
Compounds without any hit were thinned out: in the full panel of roughly 79,000, 15% have a hit. Active and inactive are the calls of the source. Rule as the data show it: active = growth inhibition above about 70%; inactive = the rest.

experiment: NCI Yeast Anticancer Drug Screen. Data for the cln2 rad14 strain (AID 165);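 also: 0% = growth equal to vehicle treated cultures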; details: S. cerevisiae cln2 rad14 strain, at 50.0 µM (retest, dose inferred, filed as 5.0), stronger effect = higher value
In short: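 Yeast carrying cln2 and rad14 alterations (cell cycle control and DNA damage repair) were exposed to compounds. Growth inhibition was measured against vehicle-treated controls.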

| Compound | growth inhibition |
| --- | --- |
| CCCCCCCCCC(=O)NN=C(C)C | 81% (active) |
| O=C(/C=C/c1ccccc1)C1(c2ccccc2)CC1 | -34% (inactive) |
| Nc1n[n+](-c2ccccc2)no1 | 59% (inactive) |
| N#CC(C#N)=C(c1ccccc1)c1ccccc1 | 99% (active) |
| CS(=O)(=O)OCCCN(CCCOS(C)(=O)=O)c1ccc(C=Nc2ccc(-c3csc(COc4ccc(Br)cc4Br)n3)cc2)cc1 | 83% (active) |
| CSc1ncnc2ncn(C3OC(CO)C(O)C3O)c12 (stereo not given) | -3% (inactive) |
| CNC(=O)c1ccc(OC)cc1C1(O)c2ccccc2CCc2ccccc21 | 49% (inactive) |
| O=[N+]([O-])c1ccc(Oc2c(Cl)cccc2Cl)cc1 | -1% (inactive) |
| CN(C)C(=O)c1ccc(SC(=S)NCc2ccccc2)cc1 | 99% (active) |
| CC(C)c1ccc(C(=O)OC2CCCCC2)cc1 | 98% (active) |
| O=C(Nc1ccc(C(=O)c2ccccc2)cc1)Nc1ccc(Cl)c(Cl)c1 | 91% (active) |
| O=C1c2ccccc2C(=O)c2sc(Nc3ccc(Cl)cc3)nc21 | 98% (active) |
| O=C1NC(=O)N(c2ccc([N+](=O)[O-])cc2)C1=O | 5% (inactive) |
| CCN(CC)CCNc1nc(N)c2nc(-c3ccccc3)c(-c3ccccc3)nc2n1 | 5% (inactive) |
| CCCCCCCCOc1ccc(/C=C/C(C)=N/NC(N)=NC)cc1OC | 93% (active) |
| CC1=NN(C(=O)c2ccc(Cl)cc2)C(=O)C1N=Nc1ccc(S(=O)(=O)Nc2ncccn2)cc1 (stereo not given) | 2% (inactive) |
| CCOC(=O)C(Br)C(Br)c1cccc([N+](=O)[O-])c1 (stereo not given) | 99% (active) |
| Cc1ccccc1N1CCN(c2c3c(nc4ccccc24)CCCCC3)CC1 | 95% (active) |
| O=S(=O)(O)SCCNCCCCCC1CCCCC1 | 71% (active) |
| CC([N+](=O)[O-])C1(O)C(=O)c2cccc3cccc1c23 (stereo not given) | 42% (inactive) |
| CCS(CC)(CC)CC1CCCC2=CCC(P(=O)(c3ccccc3)c3ccccc3)CC21 (stereo not given) | 5% (inactive) |
| O=C(O)C(CS)Nc1c2ccccc2nc2ccccc12 (stereo not given) | 47% (inactive) |
| CCCCCCCCCCCC1C(C#N)C(=O)NC(=O)C1C#N (stereo not given) | 82% (active) |
| O=C(O)CCSSCCCCCS(=O)O | -22% (inactive) |
| CC(C)CNc1cc(Cl)nc(N)n1 | -6% (inactive) |

same assay, conditions: S. cerevisiae cln2 rad14 strain, at 50.0 µM, stronger effect = higher value

| Compound | growth inhibition |
| --- | --- |
| C=C(CCC(C)C1CCC2(C)C3=C(CC(O)C12C)C1(C)CCC(O)C(C)(C)C1CC3)C(C)C(=O)O (stereo not given) | 87.3% (active) |
| CC(=O)O[C@H]1CC[C@]2(C)C3=CC[C@]4(C)[C@@H](C(C)=O)CC[C@H]4[C@@]34C=C[C@]2(C1)C1C(=O)OC(=O)C14 (stereo not given in full) | -24% (inactive) |
| CCC1(c2ccc(N3C(=O)c4ccccc4C3=O)cc2)CCC(=O)NC1=O (stereo not given) | 9.4% (inactive) |
| O=C(NNS(=O)(=O)c1ccccc1)Nc1ccccc1 | 3.8% (inactive) |
| CCN(CC)CCNc1c(C)ccc2cccnc12 | -29.2% (inactive) |
| CCOC(=O)CCC(NC(=O)c1ccc(NC(OC)c2nc3cc(C(F)(F)F)ccc3nc2-c2ccccc2)cc1)C(=O)OCC (stereo not given) | 92.7% (active) |
| CCCC(O)C[N+](=O)[O-] (stereo not given) | 4.5% (inactive) |
| O=C(Nc1cccc(Br)c1)Oc1cccc2cccnc12 | 81.1% (active) |
| C=C1CC(C)(COc2ccc3c(C)c(C)c(=O)oc3c2C)OC1=O (stereo not given) | -23.1% (inactive) |
| Cc1cc(Br)c(N2C3=C(CC4=C2CCCC4=O)C(=O)CCC3)c(Br)c1 | 93.5% (active) |
| CCN(CC)CC(O)CNc1ccc(C)c2sc3ccccc3c(=O)c12 (stereo not given) | 99.5% (active) |
| COC1/C=C/OC2(C)Oc3c(C)c(O)c4c(c3C2=O)C(=O)C=C(NC(=O)/C(C)=C\C=C\C(C)C(OC=O)C(C)C(O)C(C)C(OC(C)=O)C1C)C4=O (stereo not given) | 79% (active) |
| OC(c1cc2ccccc2o1)c1cc2ccccc2s1 (stereo not given) | 61.6% (inactive) |
| Nc1nnc(-c2cc([N+](=O)[O-])cc([N+](=O)[O-])c2)o1 | -20.2% (inactive) |
| CC1SC(=S)N(c2ccc(Cl)cc2)C1=O (stereo not given) | -108% (inactive) |
| CCCCCCCCCC(=O)NN=C(C)C | 88.2% (active) |
| O=C(/C=C/c1ccccc1)C1(c2ccccc2)CC1 | -21.4% (inactive) |
| Nc1n[n+](-c2ccccc2)no1 | 23% (inactive) |
| N#CC(C#N)=C(c1ccccc1)c1ccccc1 | 99.5% (active) |
| CS(=O)(=O)OCCCN(CCCOS(C)(=O)=O)c1ccc(C=Nc2ccc(-c3csc(COc4ccc(Br)cc4Br)n3)cc2)cc1 | 85.8% (active) |

| Compound | growth inhibition |
| --- | --- |
| CSc1ncnc2ncn(C3OC(CO)C(O)C3O)c12 (stereo not given) | 53% (inactive) |
| CNC(=O)c1ccc(OC)cc1C1(O)c2ccccc2CCc2ccccc21 | 46.4% (inactive) |
| O=[N+]([O-])c1ccc(Oc2c(Cl)cccc2Cl)cc1 | -44.1% (inactive) |
| CN(C)C(=O)c1ccc(SC(=S)NCc2ccccc2)cc1 | 96.2% (active) |
| CC(C)c1ccc(C(=O)OC2CCCCC2)cc1 | 58.1% (inactive) |
| O=C(Nc1ccc(C(=O)c2ccccc2)cc1)Nc1ccc(Cl)c(Cl)c1 | 94.5% (active) |
| O=C1c2ccccc2C(=O)c2sc(Nc3ccc(Cl)cc3)nc21 | 88.8% (active) |
| O=C1NC(=O)N(c2ccc([N+](=O)[O-])cc2)C1=O | 18.1% (inactive) |
| CCN(CC)CCNc1nc(N)c2nc(-c3ccccc3)c(-c3ccccc3)nc2n1 | 27.6% (inactive) |
| CCCCCCCCOc1ccc(/C=C/C(C)=N/NC(N)=NC)cc1OC | 98.3% (active) |
| CC1=NN(C(=O)c2ccc(Cl)cc2)C(=O)C1N=Nc1ccc(S(=O)(=O)Nc2ncccn2)cc1 (stereo not given) | 19.4% (inactive) |
| CCOC(=O)C(Br)C(Br)c1cccc([N+](=O)[O-])c1 (stereo not given) | 98% (active) |
| Cc1ccccc1N1CCN(c2c3c(nc4ccccc24)CCCCC3)CC1 | 96.4% (active) |
| O=S(=O)(O)SCCNCCCCCC1CCCCC1 | 18.6% (inactive) |
| CC([N+](=O)[O-])C1(O)C(=O)c2cccc3cccc1c23 (stereo not given) | 76.7% (active) |
| CCS(CC)(CC)CC1CCCC2=CCC(P(=O)(c3ccccc3)c3ccccc3)CC21 (stereo not given) | 24.2% (inactive) |
| O=C(O)C(CS)Nc1c2ccccc2nc2ccccc12 (stereo not given) | 68.5% (inactive) |
| CCCCCCCCCCCC1C(C#N)C(=O)NC(=O)C1C#N (stereo not given) | -8.05% (inactive) |
| O=C(O)CCSSCCCCCS(=O)O | 1% (inactive) |
| CC(C)CNc1cc(Cl)nc(N)n1 | 91.3% (active) |
